Compound activity from PubChem BioAssay.
D2 PAM-1 – HTS Assay for Positive Allosteric Modulators of the Human D2 Dopamine Receptor: Primary Screen for Potentiators. potentiation, % at 10 µM. AID 485347, 2010. D(2) dopamine receptor (Homo sapiens), P14416. HEK293 T-REx D2, calcium flux, EC20 dopamine potentiation. hit rate 0.34% among 340,000;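 active means potentiation over 3 SD above the plate norm, cut at about 30% in these data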; further: 0% is about no effect
Target sequence (P14416 whole entry, looked up): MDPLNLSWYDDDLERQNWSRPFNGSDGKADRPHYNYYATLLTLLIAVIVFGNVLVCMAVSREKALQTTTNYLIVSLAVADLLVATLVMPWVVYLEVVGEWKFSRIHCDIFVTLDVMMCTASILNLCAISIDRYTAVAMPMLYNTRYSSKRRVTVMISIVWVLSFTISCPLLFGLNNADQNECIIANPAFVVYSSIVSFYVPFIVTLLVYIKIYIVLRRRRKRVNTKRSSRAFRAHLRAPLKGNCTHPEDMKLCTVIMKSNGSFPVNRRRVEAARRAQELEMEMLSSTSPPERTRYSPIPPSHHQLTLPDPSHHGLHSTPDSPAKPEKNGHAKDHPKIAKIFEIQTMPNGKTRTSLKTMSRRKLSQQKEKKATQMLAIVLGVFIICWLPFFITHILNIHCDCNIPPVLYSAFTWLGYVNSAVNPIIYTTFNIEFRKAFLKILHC
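Using a no-wash calcium dye in inducible, force-coupled HEK293 Trex cells expressing D2, we tracked fluorescence each second for 180 s after compound, then for 180 s after EC20 dopamine to detect augmented signalling.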
D2 antag – HTS Assay for Allosteric Antagonists of the Human D2 Dopamine Receptor: Primary Screen for Antagonists; D(2) dopamine receptor (Homo sapiens), P14416; HEK293 TREx D2 cells, calcium flux, dopamine EC80; inhibition, % at 10 µM; hit rate 2% among 340,000; AID 485344, 2010; in the data active means inhibition above about 30%; inactive means below that, where a call was filed; further: 0% is about no effect
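Inhibition of EC80 dopamine-driven calcium flux, recorded kinetically, defines activity here; cells are a tetracycline-induced HEK293 T-REx line expressing force-coupled D2.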
D2 ag-1 – Beta-Arrestin HTS for Positive Allosteric Modulators of the Human D2 Dopamine Receptor: Agonists. D(2) dopamine receptor (Homo sapiens), P14416. DiscoveRx PathHunter D2 beta-arrestin, luminescence, 90 min; 100% = 57 uM dopamine signal. activation, % (test concentration not listed). hit rate 0.084% among 360,000. AID 624465, 2012; in the data active means activation above about 40%
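Agonist mode: compounds alone added to overnight-plated D2 PathHunter cells for 90 min at 37 C, with 57 uM final dopamine (EC100) defining full response. Beta-arrestin recruitment detected by chemiluminescent reagent, read after 1 h at ambient temperature.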
D2 PAM-2 – Beta-Arrestin HTS for Positive Allosteric Modulators of the Human D2 Dopamine Receptor: Potentiators; hit rate 0.23% among 360,000; DiscoveRx D2 beta-arrestin cells, luminescence, 90 min; 100% = 57 uM dopamine signal; D(2) dopamine receptor (Homo sapiens), P14416; potentiation, % (test concentration not listed); in the data active means potentiation above about 50%
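PathHunter D2 cells, attached overnight at 37 deg C, received compound in DMSO plus dopamine at EC20 (50 nM final) for 90 min at 37 deg C. Beta-arrestin recruitment was read as luminescence after 1 h with detection reagent at ambient temperature.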
D2 ag-2 – HTS Assay for Allosteric Agonists of the Human D2 Dopamine Receptor: Primary Screen for Agonists | D(2) dopamine receptor (Homo sapiens), P14416 | HEK293 T-REx D2 cells, calcium flux agonist mode | activation, % at 2 µM | hit rate 0.53% among 340,000;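 active means activation over 3 SD above normal in the single-dose calcium agonist read, cut at about 30% in these data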; further: 0% is about no effect
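Agonism is scored from calcium flux in a force-coupled, inducible HEK293 cell line expressing D2, read kinetically for 180 s after compound addition against dopamine controls.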
* marks the source's active call; other numbers are inactive results. Rows were chosen to be rich in hits. Some 2.4% of all compounds tested hit in one or more screens of this group.

COC(=O)c1ccc(CNc2ccc(C(C)=O)cc2)cc1 was read as D2 ag-1 4.6 and D2 PAM-2 1.5.
For Cc1ccc(NCC(=O)N/N=C/c2ccncc2)cc1 the results were D2 PAM-1 4.0, D2 antag 49.3*, D2 ag-1 -0.8, D2 PAM-2 -2.0 and D2 ag-2 -1.6.
COc1cc(CN2CCN(CCc3ccccc3)C(CCO)C2)cc(OC)c1 (stereo not given) was read as D2 PAM-1 -15.8, D2 antag 18.8, D2 ag-1 -7.3, D2 PAM-2 -50.3 and D2 ag-2 0.1.
Screening c1ccc(N2CCN(c3c4c(nc5ncnn35)CCC4)CC2)cc1 returned D2 PAM-1 0.9, D2 antag -26.5, D2 ag-1 1.4, D2 PAM-2 4.3 and D2 ag-2 -0.6.
`CCN(CC)CCNC(=O)c1cc2c(=O)n(C)c3ccccc3c2n1C` gave D2 PAM-1 15.3, D2 antag 37.0*, D2 ag-1 -1.8, D2 PAM-2 -12.7 and D2 ag-2 0.1.
Screening Cc1cccc(-c2c3c(nc4c2c(=O)n(C)c(=O)n4C)-c2ccccc2C3O)c1 (stereo not given) returned D2 ag-1 -4.9 and D2 PAM-2 -2.2.
CCN(CC)S(=O)(=O)c1ccc(C)c(NC(=O)CN(C)C)c1 was read as D2 PAM-1 0.9, D2 antag 5.1, D2 ag-1 0.3, D2 PAM-2 -14.5 and D2 ag-2 -0.3.
`Cc1ccc(CN2CCN(CC3CC4C=CC3C4)CC2)cc1` (stereo not given) gave D2 PAM-1 -26.0, D2 antag 65.4*, D2 ag-1 -1.8, D2 PAM-2 -32.0 and D2 ag-2 0.0.
CC(CCc1ccccc1)NC(=O)c1ccccc1C(=O)O (stereo not given) was read as D2 PAM-1 -8.5, D2 antag -4.7, D2 ag-1 0.7, D2 PAM-2 -7.1 and D2 ag-2 30.4*.
`O=C1N[C@@H](Cc2ccccc2)C(=O)N2CCCC12` (stereo not given in full) gave D2 ag-1 -3.3 and D2 PAM-2 -6.3.
Screening CC1Cc2ccccc2N1C(=O)CN(C)CC(=O)Nc1ccc(F)cc1 (stereo not given) returned D2 PAM-1 -3.3, D2 antag 42.5*, D2 ag-1 -4.7, D2 PAM-2 -24.6 and D2 ag-2 0.1.
Screening CC(CCc1ccccc1)NC(=O)COC(=O)c1ccc([N+](=O)[O-])cc1 (stereo not given) returned D2 PAM-1 37.5*, D2 antag -12.2, D2 ag-1 0.5, D2 PAM-2 4.6 and D2 ag-2 -0.3.
COc1ccc(OCc2cc(/C=N\NC(=O)c3ccccc3)ccc2OC)cc1 was read as D2 PAM-1 -1.0, D2 antag 12.1, D2 ag-1 2.4, D2 PAM-2 5.5 and D2 ag-2 0.5.
`Cc1ccc(NC2=C/C(=N/S(=O)(=O)c3cccs3)c3ccccc3C2=O)cc1` gave D2 PAM-1 3.9, D2 antag -20.1, D2 ag-1 14.0, D2 PAM-2 57.8* and D2 ag-2 0.3.
Cc1ccc(CSc2nnc(CS(=O)Cc3ccc(Cl)cc3Cl)n2C)cc1 (stereo not given) was read as D2 PAM-1 4.6, D2 antag -9.0, D2 ag-1 -0.4, D2 PAM-2 6.8 and D2 ag-2 -0.1.
CC1=C(C(=O)Nc2ccc(C)cc2C)C(C(C)C)n2nc(SCc3ccccc3Cl)nc2N1 (stereo not given) was read as D2 PAM-1 19.1 and D2 ag-2 0.4.
`Cc1cc(NS(=O)(=O)c2ccc(NC(=O)COc3ccccc3Br)cc2)no1` gave D2 PAM-1 5.4.
For Cn1cc(S(=O)(=O)CC(=O)Nc2ccc(Br)cc2)c2ccccc21 the results were D2 PAM-1 -12.8, D2 antag 39.2*, D2 ag-1 -2.5, D2 PAM-2 -9.9 and D2 ag-2 -0.8.
For O=C(NC1CCN(Cc2cccc([N+](=O)[O-])c2)CC1)c1ccccc1 the results were D2 PAM-1 -26.4, D2 antag 74.3*, D2 ag-1 4.0, D2 PAM-2 -15.4 and D2 ag-2 -2.5.
Screening Cn1c(=S)[nH]c2scc(-c3cccs3)c2c1=O returned D2 ag-1 14.4 and D2 PAM-2 67.5*.
For Cc1ccc2c(c1)c(=O)c(Br)c(C)n2Cc1ccccc1 the results were D2 PAM-1 -5.0, D2 antag 56.3*, D2 ag-1 -4.7, D2 PAM-2 -17.5 and D2 ag-2 0.1.
Cc1ccc(N2C(=O)c3ccccc3NC2C(C)Cc2ccc3c(c2)OCO3)cc1 (stereo not given) was read as D2 PAM-1 -1.0, D2 antag 33.7*, D2 ag-1 -3.0, D2 PAM-2 -3.4 and D2 ag-2 0.8.
`Cc1coc2cc3oc(=O)c(CC(=O)NCc4ccc(F)cc4)c(C)c3cc12` gave D2 PAM-1 7.0.
For COc1ccc2c3c(cccc13)N(C)N=C2C the results were D2 PAM-1 8.4, D2 antag -1.1, D2 ag-1 7.3, D2 PAM-2 56.4* and D2 ag-2 -0.3.
Screening O=C(CN(c1cccc(C(F)(F)F)c1)S(=O)(=O)c1ccccc1)N1CCOCC1 returned D2 PAM-1 4.3, D2 antag 13.1, D2 ag-1 inconclusive, D2 PAM-2 -0.1 and D2 ag-2 0.5.
COc1cc(/C=c2\s/c(=C(/C#N)C(=O)N3CCCC3)n(-c3ccccc3)c2=O)ccc1O was read as D2 PAM-1 -1.1, D2 antag 8.1, D2 ag-1 -2.5, D2 PAM-2 -6.1 and D2 ag-2 38.7*.
Cc1ccc2occ(CC(=O)Nc3ccc(Cl)c(C(F)(F)F)c3)c2c1 was read as D2 PAM-1 -6.0 and D2 ag-2 0.3.
CCOC(=O)c1cnc2c(C)c(Cl)ccc2c1Nc1ccc(N2CCOCC2)cc1 was read as D2 ag-2 2.0.
Screening COc1cc(CNc2ccc(O)cc2)cc(Br)c1OCc1ccccc1F returned D2 PAM-1 5.8, D2 antag 2.5, D2 ag-1 inconclusive, D2 PAM-2 76.8* and D2 ag-2 -2.0.
For Cc1ccc(S(=O)(=O)N2CCCc3cc(NS(=O)(=O)c4ccc(F)c(C)c4)ccc32)cc1 the results were D2 PAM-1 4.4 and D2 ag-2 1.5.
COc1ccc2nc(N(CCN(C)C)C(=O)/C=C/c3cccs3)sc2c1 was read as D2 PAM-1 -7.8, D2 antag 0.8, D2 ag-1 -0.7, D2 PAM-2 -19.0 and D2 ag-2 -0.2.
`CCc1nc2ccc(C(=O)Nc3cc(-c4ccccc4)ccc3OC)cn2c1N(C=O)CCC(C)C` gave D2 ag-1 133.9* and D2 PAM-2 -2.3.
